# From PubChem BioAssay (NCI)
# About 83,000 compounds went through this panel and 20% of them were active in at least one assay; those are over-represented in the sample as a whole.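 A percent growth of 40 corresponds to 60% growth inhibition; 0 means no net growth; -100 means all cells died. Active threshold: below 10.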 Unmarked numbers belong to inactive results. Calls of active or inactive are those of the source.
# Key:
# Assay in all cases: NCI-60 one-dose screen, 48 h (100 = growth as untreated, 0 = no growth, -100 = all killed)
# Conditions in all cases: 10 µM unless noted
# [1] = tested on: HCT-15 colon
# [2] = tested on: HT29 colon
# [3] = tested on: SNB-75 CNS
# [4] = tested on: SNB-19 CNS
# [5] = tested on: U251 CNS
# [6] = tested on: PC-3 prostate
# [7] = tested on: SK-MEL-5 melanoma
# [8] = tested on: UACC-62 melanoma
# [9] = tested on: LOX IMVI melanoma
# [10] = tested on: SK-MEL-28 melanoma
# [11] = tested on: SK-MEL-2 melanoma
# [12] = tested on: EKVX NSCLC
# [13] = tested on: SN12C renal
# [14] = tested on: UO-31 renal
# [15] = tested on: ACHN renal
# [16] = tested on: CAKI-1 renal
# [17] = tested on: A498 renal
# [18] = tested on: CCRF-CEM leukemia
# [19] = tested on: MOLT-4 leukemia
# [20] = tested on: TK-10 renal
Structure (SMILES),growth [1],growth [2],growth [3],growth [4],growth [5],growth [6],growth [7],growth [8],growth [9],growth [10],growth [11],growth [12],growth [13],growth [14],growth [15],growth [16],growth [17],growth [18],growth [19],growth [20]
CC(C)(C)c1cc(C=O)cc(C(C)(C)C)c1O,102%,102%,83.6%,101%,96.3%,87.6%,92%,85.4%,98.4%,111%,96.2%,126%,104%,103%,105%,113%,105%,14.3%,14.8%,
COc1ccc(C(=O)c2nc3ccccc3n2CC(=O)c2ccc(F)cc2)cc1,56%,55%,59.6%,95.6%,90.5%,83.2%,88%,65.3%,94.5%,80.2%,72.4%,190%,92.7%,88.3%,105%,115%,116%,79.6%,74.8%,
Cc1ccc(-n2c3c(c(-c4ccccc4)c2-c2ccccc2)C2=NCCN2C=N3)cc1,81.3%,88%,70.5%,88.5%,92%,76.8%,68.1%,75.1%,93.6%,110%,99.3%,80.8%,85%,68.9%,96.4%,72.9%,,98.5%,92.9%,
COc1ccc(C(=O)Cn2c(C(=O)c3ccccc3)nc3ccccc32)cc1,18.6%,14.2%,-8.26% (active),55.2%,25.1%,29.7%,-1.14% (active),15.7%,43.8%,94.2%,64.2%,71.2%,43%,32.7%,46.1%,24%,46.8%,,7.92% (active),
Oc1ccc(C(c2ccc(O)cc2)c2ccc(Br)cn2)cc1,15.6%,70.5%,-10.3% (active),66.9%,86.9%,-17.1% (active),85.5%,38.9%,-12.2% (active),109%,31.6%,-37.1% (active),1.64% (active),53%,21%,79.5%,,111%,101%,
N#CC1=C(/N=C/c2ccccc2)Oc2c(ccc3ccccc23)C1c1ccc([N+](=O)[O-])cc1 (configuration not stated),91.4%,102%,60.4%,94.9%,97.4%,78.7%,86.9%,87.2%,90.4%,118%,90.8%,70.7%,93.5%,59.5%,87.9%,70.1%,,94.5%,94.4%,166%
c1ccc2c(-c3nccs3)c[nH]c2c1,94.3%,98.9%,90.7%,98.1%,103%,81.5%,95.3%,93.5%,99.7%,100%,112%,88.6%,98.3%,85.1%,97.6%,95.6%,,111%,91.8%,
C/C(=N\Nc1cc(C)nc2ccc(Br)cc12)c1ccc([N+](=O)[O-])cc1,21.7%,37.3%,105%,75.7%,20%,74.8%,92.3%,89.6%,-29.9% (active),99.2%,93.1%,78.2%,60.2%,64.4%,42.5%,84.6%,,13.5%,53.1%,115%
O=C(/C(=C/c1ccc([N+](=O)[O-])cc1)SCc1ccc(F)cc1)c1ccc(F)cc1,37.2%,22%,96.8%,68.4%,37.5%,78.3%,95.4%,63.7%,32%,103%,90.4%,101%,82.4%,54.3%,91.1%,75.2%,79.4%,7.75% (active),21.9%,
COC(=O)CNC(=O)[C@]12CCC(C)(C)C[C@H]1C1=CC[C@@H]3[C@@]4(C)Cc5c([nH]c6ccccc56)C(C)(C)[C@@H]4CC[C@@]3(C)[C@]1(C)CC2,87.7%,81%,87.6%,92.2%,82.3%,74.4%,98.1%,81.7%,94%,96.7%,77.3%,88.6%,89.8%,65.3%,49.1%,71.2%,,87.3%,63.6%,90.3%
CCN(Cc1ccccc1)c1ccc(C=O)cc1,91%,107%,82.1%,99.2%,92%,75.3%,98.9%,85.2%,91%,115%,98.3%,106%,96.7%,74.6%,91.9%,88%,,45.5%,97.2%,64.2%
COc1cc2c(=O)n(CCN(C)C)c3c4cc5c(cc4ccc3c2cc1OC)OCO5,-13.3% (active),0.585% (active),17.8%,6.11% (active),-4.24% (active),7.26% (active),-68.7% (active),-85.6% (active),-58.3% (active),-33.9% (active),-65.1% (active),-1.09% (active),-4.74% (active),-77.6% (active),-92.6% (active),-89.5% (active),,2.56% (active),3.91% (active),
COc1cc2oc(-c3cccc(C(=O)Nc4ccc(Br)cc4)c3)cc(=O)c2c(OC)c1OC,40.2%,39.5%,81.7%,80.9%,65.7%,53.1%,56.3%,63.7%,-20.9% (active),35.7%,71.2%,60%,50.9%,55.7%,72.5%,20.6%,,41.9%,49.5%,
Cc1ccc(-n2cc(-c3ccccc3)c3c2N=NN2CCN=C32)cc1,101%,110%,72.1%,92.2%,99.1%,86.4%,99.1%,82.3%,97.7%,109%,103%,87.5%,96%,74.5%,105%,68.7%,,101%,97.3%,
O=C(Cc1ccc(/C=C/C(=O)c2ncc[nH]2)cc1)Nc1ccc(Cl)cc1,-25% (active),0.843% (active),25.3%,4.9% (active),-60.6% (active),39%,52.5%,41.2%,-37.1% (active),67.9%,94.9%,65.2%,7.28% (active),2.84% (active),42.7%,32.1%,,-6.35% (active),5.1% (active),59.8%
COc1ccc(C(=O)c2cc(C)c(OC)c(C)c2)c(OC)c1N(C(=O)CCl)C(=O)CCl,4.71% (active),3.24% (active),45.2%,11.9%,16.1%,13.1%,-9.39% (active),24.5%,14.1%,54%,27.8%,51.7%,31.3%,39.3%,18.2%,42%,,8.61% (active),13.2%,
CCCCOc1ccc(/C=N/Nc2cc(C)nc3ccc(Br)cc23)cc1,-66% (active),-19.4% (active),107%,50.7%,-53.5% (active),53.3%,84.3%,87.3%,-96.9% (active),59.5%,106%,69.9%,-78.4% (active),-71.1% (active),19.9%,71.3%,,2.46% (active),-26% (active),

Structure (SMILES),growth [1],growth [2],growth [3],growth [4],growth [5],growth [6],growth [7],growth [8],growth [9],growth [10],growth [11],growth [12],growth [13],growth [14],growth [15],growth [16],growth [17],growth [18],growth [19],growth [20]
CC(C)N1C(=O)/C(=C2\SC(=S)N(C(C)C)C2=O)SC1=S,98.5%,96.8%,62.3%,92.6%,90.8%,89.3%,97.9%,91.7%,90%,97.8%,96.8%,82.9%,93.1%,78.6%,100%,93.7%,84.2%,87.8%,101%,
CCCOC(=O)N[C@H]1CCc2c(Cl)c(OC)c(OC)c(OC)c2-c2ccc(SC)c(=O)cc21,12.9%,14.7%,31.2%,31%,23.2%,24%,-10.3% (active),30.9%,10.7%,68.8%,48.2%,48.1%,20.5%,23.1%,30.7%,13.8%,,7.4% (active),8.02% (active),
O=C(c1ccccc1)N1N=C(c2ccc(-n3ccc(C(F)(F)F)n3)c(F)c2)CC1c1ccc[nH]1 (configuration not stated),100%,98.8%,98.4%,99.1%,98.5%,101%,103%,101%,101%,111%,102%,100%,101%,90.4%,110%,98.3%,,105%,98.8%,
CCOC(=O)C1=C(C)NC(SCc2cc(=O)oc3ccc(F)cc23)=N[C@@H]1c1cccc2ccccc12,93%,98.5%,98.8%,101%,102%,87.8%,99.9%,86%,99.9%,109%,85%,114%,93.3%,79.9%,91.9%,87.8%,,102%,84.7%,105%
N#C/C(=C\c1ccccn1)c1nc2cc(Cl)ccc2s1,63.5%,86.4%,8.52% (active),85.9%,73.8%,44.1%,83.7%,68.1%,72.7%,101%,95.9%,56%,64.7%,44.3%,75.8%,66.5%,64.6%,63.9%,75.6%,
CN1CCN(C(=O)[C@]23CCC(C)(C)C[C@H]2C2=CC[C@@H]4[C@@]5(C)C/C(=C/c6ccncc6)C(=O)C(C)(C)[C@@H]5CC[C@@]4(C)[C@]2(C)CC3)CC1,36.3%,5.24% (active),85.2%,61.2%,44.8%,19.5%,54.3%,61%,40.2%,74.7%,78.2%,80.2%,49.9%,37.3%,65.1%,75.4%,,19.7%,2.92% (active),
N#Cc1c(-c2cccc([N+](=O)[O-])c2)nc(SCC(=O)c2ccc(Cl)cc2)[nH]c1=O,103%,105%,72.2%,92.8%,97.3%,100%,106%,93.6%,96%,107%,110%,99.8%,96.9%,80.6%,103%,88.8%,92.3%,2.87% (active),,
Oc1c(Cl)cc(Cl)c(Cl)c1CNCCNCc1c(O)c(Cl)cc(Cl)c1Cl,25.1%,26.8%,51.9%,15.9%,10.1%,44.4%,-1.48% (active),-13.3% (active),6.53% (active),21.4%,18.3%,22.4%,,0.579% (active),8.86% (active),9.72% (active),51.3%,4.31% (active),10%,39.5%
COC(=O)C1=C(C(=O)ON)C2C=CC1(C(Cc1ccccc1)Nc1ccccc1)O2 (configuration not stated),-53.8% (active),37.9%,106%,106%,94.6%,100%,104%,89.9%,75.8%,65.4%,86.7%,91.9%,,16.9%,-99.7% (active),57.3%,,-7.87% (active),12.9%,-63.7% (active)
Cc1nnc2c(Cc3ccccc3)nc3ccccc3n12,106%,105%,78.1%,103%,101%,104%,97.6%,100%,92.4%,103%,110%,90.9%,,90.8%,100%,88.3%,90.6%,91.1%,91.2%,101%
COc1ccc(/C=C/c2nc(Nc3ccc(Cl)cc3)c3ccccc3n2)cc1,34.8%,48.3%,61.7%,64.4%,45.7%,54.5%,69.7%,14.3%,18.4%,90.2%,89.2%,,38.5%,34.3%,49.4%,56.5%,16.6%,8.06% (active),32.1%,70.8%
N#C/C(=C\c1cccc(C#N)c1)c1ccccc1,111%,96.6%,88.9%,109%,89.2%,99.7%,101%,108%,98.9%,115%,112%,,98.9%,93.3%,106%,96%,112%,,,91%
Cc1ccc(NS(=O)(=O)c2ccc(-c3cnc(C4CC4)o3)cc2)cc1C(F)(F)F,35.2%,28.5%,46.6%,61%,68.5%,68.1%,49%,47.3%,55.9%,64.1%,84.8%,75.3%,,58%,76.4%,42.7%,47%,56.8%,,93.7%
COc1cc(-c2csc(NC(=O)c3cc(F)cc(C(F)(F)F)c3)n2)cc(OC)c1OC,34.3%,6.41% (active),19.3%,40.2%,31.3%,36%,53.2%,43.6%,27%,50.3%,14.9%,,35%,45.3%,49.1%,42.7%,,17%,25.8%,65.1%
Cc1nc2sccn2c1-c1cn2ccsc2n1,70.3%,99.3%,84.8%,93.1%,90.8%,94.6%,65.6%,83.4%,98.4%,104%,98%,80.5%,,89.7%,99.3%,53.1%,82.7%,96.3%,,103%
O=C(/C=C/c1c(-c2ccc(Cl)cc2)nn(-c2ccccc2)c1C(F)(F)F)c1ccc(Cl)cc1,77.7%,89.9%,86.1%,96.1%,86.3%,92.2%,85.3%,82.5%,75%,103%,89%,94.8%,,74.1%,90.7%,90%,87.6%,85.6%,,118%
